# Assay results taken from PubChem BioAssay.
# For part of these data: Measured potencies and affinities stand elsewhere. Activity calls are given as the source filed them.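 The calls were made as follows, unless noted: active = fluorescence ratio normalized to control raised more than 50% in primary screen plus both repeat runs; inactive = the rest.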
# Key:
# [1] = tested on: TRPC4 beta (transient receptor potential cation channel C4), mouse; assay: TRPC4 cation channel opening, retest – cell-based, Fluo4 calcium, HEK293 TRPC4beta/mu-opioid, duplicates, 10 µM, confirmation (AID 2426); details: Fluo4 calcium fluorescence, at 10 µM; active compounds read high
# [2] = tested on: transient receptor potential cation channel C4 beta (TRPC4), mouse; assay: TRPC4 cation channel opening, second retest – cell-based, second round, Fluo4, HEK293 TRPC4beta/mu-opioid, 1 µM, confirmation (AID 2461;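 active = primary screen active and over 50% activation in each of two duplicate runs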); details: Fluo4 calcium fluorescence, at 1 µM; active compounds read high
# [3] = tested on: TRPC4 (transient receptor potential cation channel C4 beta), mouse; assay: potentiation of DAMGO EC20 TRPC4 response – cell-based, second round, Fluo-4, HEK293 TRPC4beta/mu-opioid, 1 µM, confirmation (AID 2554;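 active = primary screen hit whose fluorescence ratio, in both repeats, exceeds the weak agonist control mean by 3 SD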); details: DAMGO EC20, Fluo-4 calcium flux, at 1 µM; active compounds read high
# [4] = tested on: TRPC4 beta (transient receptor potential cation channel C4), mouse; assay: potentiation of DAMGO EC20 TRPC4 response – cell-based, Fluo-4, HEK293 TRPC4beta/mu-opioid, confirmation (AID 2555;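 active = primary screen hit whose calcium fluorescence ratio, in both repeats, exceeds the weak agonist control mean by 3 SD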); details: DAMGO EC20, Fluo-4 calcium flux, at 10 µM; active compounds read high
# [5] = biological target: Short transient receptor potential channel 4 (Mus musculus) (UniProt Q9QUQ5); assay: blockers of DAMGO-evoked TRPC4 calcium flux – cell-based, Fluo4, HEK293 TRPC4beta/mu-opioid, confirmation (AID 2636;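 active = calcium signal cut by more than 3 SD below the full-agonist control yet still positive, in both repeats and the earlier primary screen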); details: at 10 µM; active compounds read high
# [6] = biological target: Short transient receptor potential channel 4 (Mus musculus) (UniProt Q9QUQ5); assay: blockers of DAMGO-evoked TRPC4 calcium flux – cell-based, second round, Fluo4, HEK293 TRPC4beta/mu-opioid, 1 µM, confirmation (AID 2637;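 active = calcium signal ratio cut to more than 3 SD under the fully stimulated control mean yet still positive, in both repeats and the primary screen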;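 as to inhibition: percent of integrated ratio relative to wells lacking test compound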); details: at 1 µM; active compounds read high
# [7] = biological target: Short transient receptor potential channel 4 (Mus musculus) (UniProt Q9QUQ5); assay: calcium entry via TRPC4 opening agents – cell-based, HEK293 TRPC4/mu-opioid, Fluo-4 calcium, dose response (AID 434937;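 active = primary screen activator hit with a dose response curve and TRPC4 channel activation at any tested dose; inactive = no activation, no dose response, or not a primary hit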)
# [8] = biological target: Short transient receptor potential channel 4 (Mus musculus) (UniProt Q9QUQ5); assay: potentiation of DAMGO-evoked TRPC4 calcium signal – cell-based, HEK293 TRPC4/mu-opioid, Fluo-4 calcium, EC20 DAMGO, dose response (AID 434941;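 active = earlier screen potentiator hit that boosts the TRPC4 ion channel at some dose, with a dose response; inactive = no potentiation, no dose response, or not a prior hit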;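 also: calcium entry triggered by an EC20 dose of DAMGO at the co-expressed mu-opioid receptor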)
# [9] = biological target: Short transient receptor potential channel 6 (Mus musculus) (UniProt Q61143); assay: TRPC6 blockade by TRPC4 inhibitor hits – cell-based, HEK293, membrane potential dye, duplicate, selectivity assay for TRPC4 inhibitor project, confirmation (AID 434948;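 active = active in primary screen and both duplicates, each dropping signal beyond three positive-control SD with fluorescence still positive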); details: HEK293 TRPC6, membrane potential dye fluorescence, at 10 µM; inhibition: active compounds read high, stimulated with maximal-effect acetylcholine unless noted; outcome: stimulated with maximal-effect acetylcholine unless noted
# [10] = biological target: Short transient receptor potential channel 6 (Mus musculus) (UniProt Q61143); assay: TRPC6 opening by TRPC4 activator hits – cell-based, HEK293, membrane potential dye, duplicate, selectivity assay for TRPC4 activator project, confirmation (AID 434950;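 active = membrane potential signal rise above negative control mean plus 3 SD in both duplicates, also active in the earlier TRPC4 screen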); details: HEK293 TRPC6, membrane potential fluorescence, at 10 µM; activation: active compounds read high; outcome: activation
# [11] = biological target: Short transient receptor potential channel 6 (Mus musculus) (UniProt Q61143); assay: positive modulators of mouse TRPC6 channel – HEK293 cells, membrane potential dye, duplicate, selectivity assay for TRPC4 potentiator project, confirmation (AID 434952;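 active = compound raising the membrane signal above positive-control mean plus 3 SD in both repeats, and a primary screen hit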); details: HEK293 TRPC6, membrane potential dye fluorescence, at 10 µM; maximal acetylcholine added after compound unless noted
# [12] = biological target: Short transient receptor potential channel 4 (Mus musculus) (UniProt Q9QUQ5); assay: calcium flux activators in TRPC4/5HT1a cells, counter-screen for TRPC4 activator project, cell-based, second counter screen, HEK293 TRPC4/5HT1a, Fluo-4 (AID 434977;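 active = calcium signal rise above buffer-control mean plus 5 SD in both duplicates, and also a hit in the primary screen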); details: Fluo-4 calcium flux, at 10 µM; active compounds read high
# [13] = serotonin-gated TRPC4 signal block – cell-based, second counter screen, HEK293 TRPC4/5HT1a, Fluo-4, counter-screen for TRPC4 inhibitor project, confirmation (AID 434978;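 active = primary screen active whose calcium signal fell more than 3 SD beyond the full-serotonin control mean in both duplicate plates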;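 as to outcome: serotonin given first at submaximal then at maximal dose after compound preincubation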); details: Fluo-4 calcium flux, at 10 µM; inhibition: active compounds read high, serotonin added to trigger calcium flux unless noted; outcome: serotonin added to trigger calcium flux unless noted
# [14] = tested on: TRPC4 (mouse), co-expressed with 5HT1a in HEK293; assay: enhancement of serotonin-evoked TRPC4 response – cell-based, second counter screen, HEK293 TRPC4/5HT1a, Fluo-4, counter-screen for TRPC4 potentiator project, confirmation (AID 434979;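 active = signal rise over 3 SD above mean of control wells given weak agonist, in both repeats and first screen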); details: Fluo-4 calcium flux, at 10 µM; outcome: serotonin added at its EC20 dose unless noted; potentiation: active compounds read high, serotonin added at its EC20 dose unless noted
# [15] = nonspecific calcium rise without TRPC4 – cell-based, HEK293 mu-opioid receptor line, counter-screen for TRPC4 activator project, confirmation (AID 449723;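 active = hit in primary screen, with calcium signal over 5 SD above buffer well mean in both duplicates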;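 also: counter screen cells carry the mu-opioid receptor alone and lack TRPC4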); details: HEK293 mu-opioid cells, Fluo-4 calcium fluorescence, at 10 µM; active compounds read high
# [16] = nonspecific potentiation of DAMGO calcium response – cell-based, HEK293 mu-opioid receptor line, counter-screen for TRPC4 allosteric potentiator project, confirmation (AID 449724;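 active = calcium signal rise more than 3 SD above the low-dose agonist control mean, in both duplicate plates and the primary screen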); details: HEK293 mu-opioid receptor cells, Fluo-4 calcium flux, at 10 µM; compound added before EC20 DAMGO stimulus unless noted
# [17] = biological target: Short transient receptor potential channel 4 (Mus musculus) (UniProt Q9QUQ5); assay: block of DAMGO-driven TRPC4 calcium entry – cell-based, HEK293 TRPC4/mu-opioid, Fluo-4 calcium, dose response (AID 434942;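 active = primary screen inhibitor hit that blocks the TRPC4 channel at some tested dose, yielding a dose curve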)
# Chain of Short transient receptor potential channel 6 (Mus musculus) (Q61143 whole entry, looked up): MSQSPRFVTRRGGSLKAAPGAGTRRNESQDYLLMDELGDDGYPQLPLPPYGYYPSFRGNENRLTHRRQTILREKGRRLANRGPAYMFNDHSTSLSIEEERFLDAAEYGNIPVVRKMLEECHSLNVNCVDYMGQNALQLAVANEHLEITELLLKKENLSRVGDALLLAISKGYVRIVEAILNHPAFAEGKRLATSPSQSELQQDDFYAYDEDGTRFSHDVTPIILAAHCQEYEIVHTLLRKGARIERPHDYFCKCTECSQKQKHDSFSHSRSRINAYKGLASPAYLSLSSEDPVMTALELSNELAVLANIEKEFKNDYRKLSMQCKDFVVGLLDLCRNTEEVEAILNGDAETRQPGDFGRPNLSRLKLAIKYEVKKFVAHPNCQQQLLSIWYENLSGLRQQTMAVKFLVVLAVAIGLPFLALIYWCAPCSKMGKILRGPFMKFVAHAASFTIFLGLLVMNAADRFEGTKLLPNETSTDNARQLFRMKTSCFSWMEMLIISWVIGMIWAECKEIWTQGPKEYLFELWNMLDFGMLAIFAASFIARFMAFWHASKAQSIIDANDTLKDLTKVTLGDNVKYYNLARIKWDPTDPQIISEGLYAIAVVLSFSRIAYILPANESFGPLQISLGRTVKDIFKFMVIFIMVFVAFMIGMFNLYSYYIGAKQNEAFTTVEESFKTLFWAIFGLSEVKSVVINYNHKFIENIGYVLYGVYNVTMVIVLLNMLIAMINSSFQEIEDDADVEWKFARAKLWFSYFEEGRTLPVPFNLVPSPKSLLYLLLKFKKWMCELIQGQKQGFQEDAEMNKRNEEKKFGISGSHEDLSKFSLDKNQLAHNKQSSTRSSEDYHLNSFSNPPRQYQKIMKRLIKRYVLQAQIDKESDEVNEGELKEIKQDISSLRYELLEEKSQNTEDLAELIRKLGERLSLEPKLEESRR
# Chain of Short transient receptor potential channel 4 (Mus musculus) (Q9QUQ5 whole entry, looked up): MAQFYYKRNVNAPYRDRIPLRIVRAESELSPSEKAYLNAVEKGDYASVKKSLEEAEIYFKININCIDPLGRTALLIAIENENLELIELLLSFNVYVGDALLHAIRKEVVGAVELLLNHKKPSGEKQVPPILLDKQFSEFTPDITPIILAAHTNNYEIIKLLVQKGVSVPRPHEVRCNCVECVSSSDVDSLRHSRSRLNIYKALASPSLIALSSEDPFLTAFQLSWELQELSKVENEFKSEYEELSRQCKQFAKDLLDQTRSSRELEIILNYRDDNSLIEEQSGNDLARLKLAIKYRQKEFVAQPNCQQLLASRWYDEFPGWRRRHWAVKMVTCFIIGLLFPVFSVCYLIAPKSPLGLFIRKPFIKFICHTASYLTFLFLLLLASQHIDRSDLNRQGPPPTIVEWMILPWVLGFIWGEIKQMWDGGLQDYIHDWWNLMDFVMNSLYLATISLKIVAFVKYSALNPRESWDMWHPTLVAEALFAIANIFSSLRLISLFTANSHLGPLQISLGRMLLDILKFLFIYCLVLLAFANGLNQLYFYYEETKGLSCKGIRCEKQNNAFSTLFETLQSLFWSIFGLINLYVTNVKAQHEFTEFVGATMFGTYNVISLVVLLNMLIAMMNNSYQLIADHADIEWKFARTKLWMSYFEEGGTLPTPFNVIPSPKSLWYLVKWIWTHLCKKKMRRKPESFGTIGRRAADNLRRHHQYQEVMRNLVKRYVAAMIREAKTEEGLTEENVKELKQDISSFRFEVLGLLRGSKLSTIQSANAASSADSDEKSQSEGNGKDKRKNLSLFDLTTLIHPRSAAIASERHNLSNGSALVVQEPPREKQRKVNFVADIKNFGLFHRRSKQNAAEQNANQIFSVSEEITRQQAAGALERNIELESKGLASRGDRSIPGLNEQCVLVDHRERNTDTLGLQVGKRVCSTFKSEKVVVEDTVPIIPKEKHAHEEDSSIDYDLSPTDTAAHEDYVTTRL
smiles,measurement,setting,value
Cc1ccc(CN2C3CCCC2CC(NC(=S)NCc2ccccc2)C3)cc1 (stereo not drawn),outcome,[1],inactive
same,outcome,[2],inactive
same,outcome,[3],inactive
same,outcome,[4],inactive
same,inhibition,[5],88% (active)
same,outcome,[6],inactive
same,outcome,[7],inactive
same,outcome,[8],inactive
same,outcome,[9],inactive
same,outcome,[10],inactive
same,outcome,[11],inactive
same,outcome,[12],inactive
same,inhibition,[13],36.3% (active)
same,outcome,[14],inactive
same,outcome,[15],inactive
same,outcome,[16],inactive
CC(=O)OC1(c2ccccc2)CCN(C2CCCCC2)CC1C (stereo not drawn),outcome,[1],inactive
same,outcome,[2],inactive
same,outcome,[3],inactive
same,outcome,[4],inactive
same,inhibition,[5],91% (active)
same,outcome,[6],inactive
same,outcome,[7],inactive
same,outcome,[8],inactive
same,outcome,[9],inactive [setting not given]
same,outcome,[10],inactive
same,outcome,[11],inactive [setting not given]
same,outcome,[12],inactive
same,outcome,[13],inactive [setting not given]
same,outcome,[14],inactive [setting not given]
same,outcome,[15],inactive
same,outcome,[16],inactive [setting not given]
CC(Cc1ccccc1Sc1ccccc1O)N(C)C (stereo not drawn),outcome,[1],inactive
same,outcome,[2],inactive
same,outcome,[3],inactive
same,outcome,[4],inactive
same,inhibition,[5],99% (active)
same,inhibition,[6],70% (active)
same,outcome,[7],inactive
same,outcome,[8],inactive
same,inhibition,[9],50.5% (active)
same,outcome,[10],inactive
same,outcome,[11],inactive
same,outcome,[12],inactive
same,inhibition,[13],33% (active)
same,outcome,[14],inactive
same,outcome,[15],inactive
same,outcome,[16],inactive
O=C(Cc1ccccc1)N1CCN(Cc2cccc(Br)c2)CC1,outcome,[1],inactive
same,outcome,[2],inactive
same,outcome,[3],inactive
same,outcome,[4],inactive
same,inhibition,[5],81% (active)
same,outcome,[6],inactive
same,outcome,[7],inactive
same,outcome,[8],inactive
same,outcome,[9],inactive
same,outcome,[10],inactive
same,outcome,[11],inactive
same,outcome,[12],inactive
same,inhibition,[13],37.8% (active)
same,outcome,[14],inactive
same,outcome,[15],inactive
same,outcome,[16],inactive
CCc1nccc2c1[nH]c1ccccc12,outcome,[1],inactive
same,outcome,[2],inactive
same,outcome,[3],inactive
same,outcome,[4],inactive
same,inhibition,[5],93% (active)
same,inhibition,[6],63% (active)
same,outcome,[7],inactive
same,outcome,[8],inactive
same,outcome,[9],inactive
same,outcome,[10],inactive
same,outcome,[11],inactive
same,outcome,[12],inactive
same,inhibition,[13],9.99% (active)
same,outcome,[14],inactive
same,outcome,[15],inactive
same,outcome,[16],inactive
COc1ccc(C(=O)C2CN(C)CC2c2ccc(Cl)cc2)cc1 (stereo not drawn),outcome,[1],inactive
same,outcome,[2],inactive
same,outcome,[3],inactive
same,outcome,[4],inactive
same,outcome,[5],inactive
same,outcome,[6],inactive
same,outcome,[7],inactive
same,outcome,[8],inactive
same,outcome,[17],inactive
same,outcome,[9],inactive
same,outcome,[10],inactive
same,outcome,[11],inactive
same,outcome,[12],inactive
same,outcome,[13],inactive
same,outcome,[14],inactive
same,outcome,[15],inactive
same,outcome,[16],inactive
COc1ccc(O)c(CN2CCCC(C(=O)c3sccc3C)C2)c1 (stereo not drawn),outcome,[1],inactive
same,outcome,[2],inactive
same,outcome,[3],inactive
same,outcome,[4],inactive
same,inhibition,[5],92% (active)
same,outcome,[6],inactive
same,outcome,[7],inactive
same,outcome,[8],inactive
same,outcome,[9],inactive
same,outcome,[10],inactive
same,outcome,[11],inactive
same,outcome,[12],inactive
same,inhibition,[13],29.4% (active)
same,outcome,[14],inactive
same,outcome,[15],inactive
same,outcome,[16],inactive
c1ccc2nc(OCCN3CC3)ccc2c1,outcome,[1],inactive
same,outcome,[2],inactive
same,outcome,[3],inactive
same,potentiation,[4],17% (active)
same,outcome,[5],inactive
same,outcome,[6],inactive
same,outcome,[7],inactive
same,outcome,[8],inactive
same,outcome,[17],inactive
same,outcome,[9],inactive
same,outcome,[10],inactive
same,outcome,[11],inactive
same,outcome,[12],inactive
same,outcome,[13],inactive
same,potentiation,[14],16.5% (active)
same,outcome,[15],inactive
same,outcome,[16],inactive
CCN(CC)CC(=O)Nc1ccc(Cl)cc1C(=O)c1ccccc1,outcome,[1],inactive
same,outcome,[2],inactive
same,outcome,[3],inactive
same,outcome,[4],inactive
same,inhibition,[5],89% (active)
same,outcome,[6],inactive
same,outcome,[7],inactive
same,outcome,[8],inactive
same,outcome,[9],inactive
same,outcome,[10],inactive
same,outcome,[11],inactive
same,outcome,[12],inactive
same,inhibition,[13],33.6% (active)
same,outcome,[14],inactive
same,outcome,[15],inactive
same,outcome,[16],inactive
CCN(CC)c1ccc([N+](=O)[O-])c2cccnc12,outcome,[1],inactive
same,outcome,[2],inactive
same,outcome,[3],inactive
same,outcome,[4],inactive
same,inhibition,[5],93% (active)
same,outcome,[6],inactive
same,outcome,[7],inactive
same,outcome,[8],inactive
same,outcome,[9],inactive
same,outcome,[10],inactive
same,outcome,[11],inactive
same,outcome,[12],inactive
same,inhibition,[13],28% (active)
same,outcome,[14],inactive
same,outcome,[15],inactive
same,outcome,[16],inactive
Oc1c(Br)cc(Br)cc1CN1CCN(Cc2ccccc2)CC1,outcome,[1],inactive
same,outcome,[2],inactive
same,outcome,[3],inactive
same,potentiation,[4],44% (active)
same,outcome,[5],inactive
same,outcome,[6],inactive
same,outcome,[7],inactive
same,outcome,[8],inactive
same,outcome,[17],inactive
same,outcome,[9],inactive [setting not given]
same,outcome,[10],inactive
same,outcome,[11],inactive [setting not given]
same,outcome,[12],inactive
same,outcome,[13],inactive [setting not given]
same,potentiation,[14],20.2% [active compounds read high] (active)
same,outcome,[15],inactive
same,outcome,[16],inactive [setting not given]
CCN(CC)P(=O)(/C=C(\Cl)c1ccccc1)/C=C(\Cl)c1ccccc1,outcome,[1],inactive
same,outcome,[2],inactive
same,potentiation,[3],7% (active)
same,outcome,[4],inactive
same,outcome,[5],inactive
same,outcome,[6],inactive
same,outcome,[7],inactive
same,outcome,[8],inactive
same,outcome,[17],inactive
same,outcome,[9],inactive
same,outcome,[10],inactive
same,outcome,[11],inactive
same,outcome,[12],inactive
same,outcome,[13],inactive
same,outcome,[14],inactive
same,outcome,[15],inactive
same,outcome,[16],inactive
N=c1n(CCO)c2ccccc2n1Cc1ccccc1,outcome,[1],inactive
same,outcome,[2],inactive
same,outcome,[3],inactive
same,outcome,[4],inactive
same,inhibition,[5],86% (active)
same,inhibition,[6],48% (active)
same,outcome,[7],inactive
same,outcome,[8],inactive
same,outcome,[9],inactive
same,outcome,[10],inactive
same,outcome,[11],inactive
same,outcome,[12],inactive
same,inhibition,[13],42.9% (active)
same,outcome,[14],inactive
same,outcome,[15],inactive
same,outcome,[16],inactive
O=C(c1cccc(C(F)(F)F)c1)C1CCCN(Cc2ccccc2O)C1 (stereo not drawn),outcome,[1],inactive
same,outcome,[2],inactive
same,outcome,[3],inactive
same,outcome,[4],inactive
same,inhibition,[5],87% (active)
same,outcome,[6],inactive
same,outcome,[7],inactive
same,outcome,[8],inactive
same,outcome,[9],inactive
same,outcome,[10],inactive
same,outcome,[11],inactive
same,outcome,[12],inactive
same,inhibition,[13],24.6% (active)
same,outcome,[14],inactive
same,outcome,[15],inactive
same,outcome,[16],inactive
